Measured values published in PubChem BioAssay.
Active and inactive are the calls of the source. Unless noted, how the calls were made is not given here.

Tests used:
[1] = A549 cell viability effects, profiling panel, calcein-AM fluorescence, 48 h, basal (AID 1162); conditions: higher = more signal; further: test concentration not given here
[2] = adipocyte viability effects, profiling panel, cell-based, 3T3-L1 adipocytes, calcein-AM fluorescence, 48 h, basal (AID 1163); conditions: 3T3-L1 adipocytes viability, higher = more signal; further: test concentration not given here
[3] = HepG2 cell viability effects, profiling panel, calcein-AM fluorescence, 48 h, basal (AID 1164); conditions: higher = more signal; further: test concentration not given here
[4] = MM1S cell viability effects, profiling panel, calcein-AM fluorescence, 48 h, basal (AID 1165); conditions: higher = more signal;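 further: viability of MM1S multiple myeloma cells under basal unstimulated conditions; test concentration not given here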
[5] = basal RPMI8226 viability, no added stimulus, profiling panel, cell-based, calcein-AM fluorescence, 48 h, PK04 Diversity Set (AID 1166); conditions: RPMI8226 myeloma viability, higher = more signal;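 further: cells grown under basal conditions without added stimulus; test concentration not given here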
[6] = basal HepG2 mitochondrial membrane potential changes, profiling panel, cell-based, JC-1 fluorescence, 24 h, 100 nL compound (AID 1167); conditions: higher = more signal; further: test concentration not given here
[7] = basal 3T3-L1 adipocyte mitochondrial potential changes, profiling panel, cell-based, JC-1 fluorescence, 3T3-L1 adipocytes, 24 h, 100 nL compound (AID 1168); conditions: JC-1 mitochondrial fluorescence, higher = more signal, called active from +8 up or from −8 down; further: test concentration not given here
[8] = basal RPMI8226 mitochondrial membrane potential changes, profiling panel, cell-based, JC-1 fluorescence, 24 h, 100 nL compound (AID 1169); conditions: RPMI8226 myeloma, JC-1 mitochondrial potential fluorescence, higher = more signal; further: test concentration not given here
[9] = basal MM1S mitochondrial membrane potential changes, profiling panel, cell-based, JC-1 fluorescence, 24 h, 100 nL compound (AID 1170); conditions: higher = more signal; further: test concentration not given here
[10] = A549 lung cancer cell viability effects, profiling panel, resazurin fluorescence, 24 h, PK04 Diversity Set (AID 1171); conditions: higher = more signal, called active from +8 up or from −8 down; further: test concentration not given here
[11] = HepG2 liver cancer cell viability effects, profiling panel, resazurin fluorescence, 24 h, PK04 Diversity Set (AID 1172); conditions: higher = more signal; further: test concentration not given here
[12] = basal S. cerevisiae growth modulation, no modifier, primary screen, OD600, strain BY4716, 24 h, basal condition (AID 1173); conditions: OD600, 24 h, higher = more signal, called active from +8 up or from −8 down
[13] = MM1S myeloma cell viability, profiling panel, resazurin fluorescence, basal, 24 h, PK04 Diversity Set (AID 1174); conditions: higher = more signal, called active from +8 up or from −8 down;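 further: MM1S multiple myeloma cell line; test concentration not given here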
[14] = molecular target: Dihydroorotate dehydrogenase (quinone), mitochondrial (Plasmodium falciparum (isolate 3D7)) (UniProt Q08210); test: PfDHODH enzyme inhibitors, primary screen, biochemical, C-terminal His tag, absorbance 600 nm (AID 1175); conditions: DCIP absorbance 600 nm, higher = more signal, called active from +8 up or from −8 down;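 further: recombinant parasite enzyme with a five histidine tag at its C terminus; test concentration not given here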
[15] = P. aeruginosa biofilm formation inhibitors, primary screen, strain PAO1, LB-PBS medium, absorbance 600 nm (AID 1176); further: test concentration not given here; conditions: P. aeruginosa PAO1 growth/biofilm, A600, 12 h; higher = more signal
[16] = S. cerevisiae RM11-1a growth modifiers, primary screen, strain RM11-1a, OD600, basal, 24 h (AID 1177); conditions: OD600, 24 h, higher = more signal, called active from +8 up or from −8 down;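 further: cultures grown under basal conditions with no added stressor; test concentration not given here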
[17] = E. coli acrAB mutant growth effects, primary screen, E. coli filamentation inducers, strain DRC39, OD650, 24 h (AID 1178); conditions: higher = more signal, called active from +8 up or from −8 down;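 further: growth measured as culture turbidity by optical density at 650 nm; test concentration not given here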
[18] = E. coli acrAB mutant growth effects, primary screen, E. coli filamentation inducers, strain DRC39, OD650, 48 h (AID 1179);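 further: screen aims at cell division blockers that make cells filament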; conditions: E. coli DRC39 delta-acrAB growth, higher = more signal, called active from +8 up or from −8 down
[19] = RPMI8226 myeloma cell viability, profiling panel, resazurin fluorescence, basal, 24 h, PK04 Diversity Set (AID 1180); conditions: higher = more signal;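 further: RPMI8826 multiple myeloma cell line at 5000 cells per well; test concentration not given here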
[20] = molecular target: E3 ubiquitin-protein ligase XIAP (Homo sapiens) (UniProt P98170); test: XIAP binders, primary screen, biophysical, small-molecule microarray, fluorescence 635 nm (AID 1181); conditions: small-molecule microarray binding, higher = more signal;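 further: score merges 667 nm emission and signal to noise over triplicate slides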
E3 ubiquitin-protein ligase XIAP (Homo sapiens), sequence (P98170 whole entry, looked up): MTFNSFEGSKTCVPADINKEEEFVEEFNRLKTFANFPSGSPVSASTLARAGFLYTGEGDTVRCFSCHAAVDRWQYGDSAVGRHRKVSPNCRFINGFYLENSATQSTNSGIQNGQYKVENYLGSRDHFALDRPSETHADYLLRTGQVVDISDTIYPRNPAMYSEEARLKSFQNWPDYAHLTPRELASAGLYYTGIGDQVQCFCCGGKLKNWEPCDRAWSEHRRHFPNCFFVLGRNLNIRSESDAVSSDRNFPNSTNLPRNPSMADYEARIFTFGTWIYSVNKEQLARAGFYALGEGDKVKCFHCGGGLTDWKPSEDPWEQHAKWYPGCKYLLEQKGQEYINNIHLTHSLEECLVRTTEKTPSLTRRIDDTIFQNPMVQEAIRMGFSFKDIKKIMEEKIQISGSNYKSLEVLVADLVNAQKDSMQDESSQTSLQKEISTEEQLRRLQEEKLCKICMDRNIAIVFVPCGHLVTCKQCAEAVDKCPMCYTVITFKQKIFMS

Dihydroorotate dehydrogenase (quinone), mitochondrial (Plasmodium falciparum (isolate 3D7)), sequence (Q08210 whole entry, looked up): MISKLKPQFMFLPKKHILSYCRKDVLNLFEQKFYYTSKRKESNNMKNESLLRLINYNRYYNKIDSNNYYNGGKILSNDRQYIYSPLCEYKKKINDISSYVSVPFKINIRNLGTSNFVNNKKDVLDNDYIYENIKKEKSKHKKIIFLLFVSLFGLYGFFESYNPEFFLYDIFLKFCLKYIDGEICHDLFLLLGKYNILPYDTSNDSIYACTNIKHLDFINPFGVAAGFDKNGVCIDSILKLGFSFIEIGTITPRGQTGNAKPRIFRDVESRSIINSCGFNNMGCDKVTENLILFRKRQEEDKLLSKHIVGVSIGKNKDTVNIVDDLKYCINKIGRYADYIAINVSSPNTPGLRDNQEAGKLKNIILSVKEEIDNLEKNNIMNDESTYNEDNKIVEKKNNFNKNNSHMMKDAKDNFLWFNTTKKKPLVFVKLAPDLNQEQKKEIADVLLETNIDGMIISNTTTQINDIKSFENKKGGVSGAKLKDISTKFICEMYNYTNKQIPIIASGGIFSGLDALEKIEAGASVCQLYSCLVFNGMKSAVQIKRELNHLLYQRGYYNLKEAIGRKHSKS

Row | Structure (SMILES) | z-score [1] | z-score [2] | z-score [3] | z-score [4] | z-score [5] | z-score [6] | z-score [7] | z-score [8] | z-score [9] | z-score [10] | z-score [11] | z-score [12] | z-score [13] | composite z-score [14] | z-score [15] | z-score [16] | z-score [17] | z-score [18] | z-score [19] | composite z-score [20]
1 | C=CC[C@@]12N=C(c3ccc(OCCCO)cc3)O[C@@H]1c1ccccc1N(C)C2=O | -0.588 | 0.596 | -1.33 | -1.79 | -2.61 | 0.0239 | 1.51 (inactive) | -1.12 | -0.767 | -0.0732 (inactive) | -0.0241 | -0.926 (inactive) | -2.53 (inactive) | 0.579 (inactive) | 0.0684 (inactive) | 1.46 (inactive) | 0.817 (inactive) | 1.18 (inactive) | -0.912 | 0.368
2 | O=C1c2ccccc2[C@](Cc2ccccc2I)(C(=O)NCCN2CCOCC2)[C@H](c2ccc(CO)cc2)N1Cc1ccccc1Cl | 0.537 | 0.261 | 0.63 | -1.66 | -1.88 | 1.77 | -0.585 (inactive) | -0.273 | 0.918 | 0.928 (inactive) | -0.322 | -0.935 (inactive) | 0.618 (inactive) | -0.0768 (inactive) | 0.916 (inactive) | -0.0576 (inactive) | 0.768 (inactive) | -0.108 (inactive) | 0.304 | -0.102
3 | CC(C)CNC(=O)[C@@]1(Cc2ccccc2I)c2ccccc2C(=O)N(C2CCCCC2)[C@H]1c1ccc(CO)cc1 | -0.175 | -0.316 | -0.762 | -1.45 | -2.39 | -0.396 | -0.485 (inactive) | -0.594 | -0.213 | 0.623 (inactive) | -0.462 | 0.408 (inactive) | -0.424 (inactive) | 0.193 (inactive) | 0.348 (inactive) | -0.199 (inactive) | -0.113 (inactive) | -0.0397 (inactive) | -0.124 | -0.0789
4 | CC1(C)C2C=C(C(O)C3C=CC4C(=O)NC(=O)C4N3Nc3ccc(Cl)cc3Cl)C[C@@H]1C2 (stereo not given in full) | -2.48 | -0.88 | -1.8 | -3.73 | -4.1 | -4.27 | -0.803 (inactive) | -1.14 | -1.04 | -1.85 (inactive) | -2.13 | -7.58 (inactive) | -1.9 (inactive) | 0.356 (inactive) | 1.55 (inactive) | 0.84 (inactive) | -0.274 (inactive) | -1.08 (inactive) | -1.79 | -0.0769
5 | CCCCCN1CC=CC23O[C@@H]4/C=C\CCC(C)OC(=O)C4[C@H]2C(=O)N(C(C)CO)[C@@H]3C1=O (stereo not given in full) | 0.342 | 0.287 | 0.356 | 0.508 | 0.311 | 0.558 | -0.00375 (inactive) | 0.724 | -0.759 | 1.02 (inactive) | 0.194 | 0.142 (inactive) | -0.139 (inactive) | 0.005 (inactive) | -0.0153 (inactive) | 0.449 (inactive) | 0.866 (inactive) | 0.657 (inactive) | 1.07 | -0.127
6 | O=C(OCc1ccccc1)C1=CCC2c3[nH]c4ccccc4c3C(=O)C1N2S(=O)(=O)c1ccccc1[N+](=O)[O-] (stereo not given) | -0.725 | -0.816 | -0.267 | -0.624 | -0.286 | -3.06 | -4.43 (inactive) | -1.14 | -3.28 | -0.311 (inactive) | -0.106 | 1.57 (inactive) | -1.2 (inactive) | -0.386 (inactive) | 0.381 (inactive) | 0.714 (inactive) | -1.04 (inactive) | -1.43 (inactive) | -0.878 | -0.113
7 | C=CCOC(=O)[C@H]1[C@@H]2C(=O)O[C@@H](c3ccccc3)[C@@H](c3ccccc3)N2[C@@H](c2ccc(OCCOC(=O)[C@H]3C[C@H]4C(=O)N[C@@H](CCCC[N+](C)(C)C)C(=O)N4[C@H]3c3ccc(O)cc3)cc2)[C@]12C(=O)Nc1ccc(I)cc12 | 0.191 | -0.113 | 0.837 | -0.233 | -0.661 | 0.239 | -0.672 (inactive) | 0.0674 | 0.17 | -0.0807 (inactive) | -0.427 | -0.154 (inactive) | -0.13 (inactive) | -0.24 (inactive) | -0.379 (inactive) | 0.0102 (inactive) | -0.873 (inactive) | -0.473 (inactive) | -0.078 | 2.28
8 | COc1cc(Br)cc(C(O)C2C=CC3C(=O)N(C)C(=O)C3N2N2CCCCC2)c1OC (stereo not given) | -1.12 | -0.456 | -0.315 | -1.68 | -0.18 | -1.05 | -0.535 (inactive) | 0.672 | -0.129 | -0.318 (inactive) | -1.17 | -1.43 (inactive) | -1.17 (inactive) | -0.282 (inactive) | 0.406 (inactive) | 1.25 (inactive) | -0.596 (inactive) | -0.683 (inactive) | -1.07 | 0.0123
